The results in this text go back to ChEMBL document CHEMBL3988442, “University of Dundee, Small-Polar-MMV Screening Library” (2021).

Molecules are shown by their SMILES. For some of these results: Potency and affinity values are given separately.

Common to all, as to set-up: scale not given: direction of the effect not stated beside the values
Experiment [1] has as its target Protein translocase subunit SecA (Escherichia coli (strain K12)) (UniProt P10408). Kind of experiment: Assay to Identify E. coli SecA ATPase Inhibitors. In kind it is functional. Particulars: 30 µM.
Experiment [2] deals with T1, Ubiquitin-activating enzyme e1, putative (Leishmania donovani (strain BPK282A1)) (UniProt E9BSI1).
T1 sequence (whole entry): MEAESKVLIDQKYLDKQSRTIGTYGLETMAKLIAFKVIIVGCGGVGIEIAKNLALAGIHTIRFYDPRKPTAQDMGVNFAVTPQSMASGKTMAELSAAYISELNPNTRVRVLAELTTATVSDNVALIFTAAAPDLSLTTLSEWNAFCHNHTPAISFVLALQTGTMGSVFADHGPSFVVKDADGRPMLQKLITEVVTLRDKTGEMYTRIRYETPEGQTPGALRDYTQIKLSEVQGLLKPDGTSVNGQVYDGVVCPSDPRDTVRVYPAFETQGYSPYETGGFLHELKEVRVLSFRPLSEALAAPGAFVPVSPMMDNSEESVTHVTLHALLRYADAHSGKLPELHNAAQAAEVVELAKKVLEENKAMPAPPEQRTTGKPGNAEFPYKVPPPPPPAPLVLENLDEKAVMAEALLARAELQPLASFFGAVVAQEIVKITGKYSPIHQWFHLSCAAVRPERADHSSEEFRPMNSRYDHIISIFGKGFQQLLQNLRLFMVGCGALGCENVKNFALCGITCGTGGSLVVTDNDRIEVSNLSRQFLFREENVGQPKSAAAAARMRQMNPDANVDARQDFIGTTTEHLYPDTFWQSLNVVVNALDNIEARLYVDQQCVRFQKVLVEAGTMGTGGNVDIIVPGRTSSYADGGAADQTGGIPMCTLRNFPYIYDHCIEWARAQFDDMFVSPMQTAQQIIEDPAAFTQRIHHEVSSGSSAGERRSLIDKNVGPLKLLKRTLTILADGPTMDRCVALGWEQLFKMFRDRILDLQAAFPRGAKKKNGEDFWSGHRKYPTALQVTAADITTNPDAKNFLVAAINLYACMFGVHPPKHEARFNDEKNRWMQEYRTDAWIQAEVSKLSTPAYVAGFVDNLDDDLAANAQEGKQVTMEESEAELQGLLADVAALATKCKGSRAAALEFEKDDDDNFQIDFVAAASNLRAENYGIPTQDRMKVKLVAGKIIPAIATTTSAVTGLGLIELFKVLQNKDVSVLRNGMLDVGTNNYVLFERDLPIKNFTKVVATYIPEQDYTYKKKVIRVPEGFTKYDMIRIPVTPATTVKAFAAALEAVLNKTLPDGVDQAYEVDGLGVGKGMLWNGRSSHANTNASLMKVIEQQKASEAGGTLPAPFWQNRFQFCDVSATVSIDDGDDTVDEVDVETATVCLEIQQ
Kind of experiment: Leishmania donovani Ubiquitin Activating Enzyme (LdE1). The settings on record: 30 µM. In kind it is functional.

Experiment [3] deals with AMP-activated protein kinase, AMPK (Homo sapiens) (UniProt P54646+O43741+P54619+Q9UGJ0+Q9Y478+Q13131+Q9UGI9). Kind of experiment: AMP-dependent Kinase enzyme assay. An in vitro enzyme assay that detects ADP turnover that is directly proportional to AMPK activity. This uses naive AMPK that is activated during the assay with MK-8722. The experiment is classed as functional. Particulars: 30 µM.

Experiment [4] has as its target Sialic acid-binding Ig-like lectin 9 (Homo sapiens) (UniProt Q9Y336). Kind of experiment: Hs-Siglec9 ALPHAscreen SOP 20170721. Particulars: 10 µM.
Experiment [5] concerns Trypanosoma cruzi. Put plainly: Trypanosoma cruzi phosphomannomutase and mannose-1-phosphate guanylyltransferase assay. The experiment is classed as functional. The settings on record: 10 µM.
In experiment [6] the target is T2, Arginase-2, mitochondrial (Homo sapiens) (UniProt P78540).
T2 sequence (whole entry): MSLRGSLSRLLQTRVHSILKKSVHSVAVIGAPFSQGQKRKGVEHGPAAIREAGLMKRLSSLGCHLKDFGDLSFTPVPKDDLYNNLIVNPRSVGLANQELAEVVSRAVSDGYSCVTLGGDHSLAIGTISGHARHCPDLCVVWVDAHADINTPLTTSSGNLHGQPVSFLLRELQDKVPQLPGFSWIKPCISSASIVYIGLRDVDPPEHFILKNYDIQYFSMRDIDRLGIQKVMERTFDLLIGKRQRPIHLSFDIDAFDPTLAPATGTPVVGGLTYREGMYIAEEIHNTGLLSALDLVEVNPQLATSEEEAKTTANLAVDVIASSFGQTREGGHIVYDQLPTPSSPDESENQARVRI
Kind of experiment: in vitro enzyme assay to detect the production of urea directly proportional to the activity of Arginase II. Further: in the data most compounds retested in dose-response had high values. The experiment is classed as functional. The settings on record: 33.3 µM.

Experiment [7] deals with T3, Proteasome subunit beta (Trypanosoma cruzi) (UniProt O96673).
T3 sequence (whole entry): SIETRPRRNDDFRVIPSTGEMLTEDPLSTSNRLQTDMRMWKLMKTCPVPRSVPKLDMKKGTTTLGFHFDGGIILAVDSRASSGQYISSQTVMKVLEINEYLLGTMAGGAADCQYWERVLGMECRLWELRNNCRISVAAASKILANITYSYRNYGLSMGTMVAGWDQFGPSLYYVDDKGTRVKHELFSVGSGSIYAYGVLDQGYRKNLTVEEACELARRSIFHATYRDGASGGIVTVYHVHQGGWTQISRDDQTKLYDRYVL
Kind of experiment: Trypanosoma cruzi proteasome chymotrypsin-like activity (TcProtChymo) assay. Further: in the data most compounds retested in dose-response had high values. The settings on record: 9.37 µM. The experiment is classed as functional.

The species entered for experiment [8] is Homo sapiens. Put plainly: To identify inhibition of the IFN signalling (Jak-Stat) pathway via expression of an eGFP reporter gene under the control of an IFN-stimulated response element (ISRE) containing MxA promoter. In kind it is functional. The settings on record: 30 µM.
Experiment [9] concerns the target T4, Tyrosyl-tRNA synthetase, putative (Trypanosoma cruzi (strain CL Brener)) (UniProt Q4DSP6).
T4 sequence (whole entry): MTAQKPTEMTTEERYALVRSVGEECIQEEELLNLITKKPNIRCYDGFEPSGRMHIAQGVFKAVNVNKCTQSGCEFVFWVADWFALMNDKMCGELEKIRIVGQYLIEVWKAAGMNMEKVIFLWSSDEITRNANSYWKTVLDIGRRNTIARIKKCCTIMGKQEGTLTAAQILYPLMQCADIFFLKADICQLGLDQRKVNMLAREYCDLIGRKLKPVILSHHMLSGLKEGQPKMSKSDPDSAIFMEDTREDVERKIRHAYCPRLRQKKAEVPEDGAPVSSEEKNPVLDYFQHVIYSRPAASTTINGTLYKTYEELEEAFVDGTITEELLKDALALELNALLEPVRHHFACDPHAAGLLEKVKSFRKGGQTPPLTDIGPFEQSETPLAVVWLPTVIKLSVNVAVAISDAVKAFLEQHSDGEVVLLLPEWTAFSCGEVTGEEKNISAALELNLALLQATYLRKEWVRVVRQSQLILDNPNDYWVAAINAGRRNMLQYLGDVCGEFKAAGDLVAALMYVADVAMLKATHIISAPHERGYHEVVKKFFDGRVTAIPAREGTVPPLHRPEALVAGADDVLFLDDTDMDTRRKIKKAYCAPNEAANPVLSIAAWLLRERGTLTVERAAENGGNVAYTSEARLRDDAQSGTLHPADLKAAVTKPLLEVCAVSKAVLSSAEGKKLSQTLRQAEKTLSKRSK
Kind of experiment: Trypanosoma cruzi tyrosyl tRNA synthetase (TcYRS) _High Tyrosine SOP. Further: in the data most compounds retested in dose-response had high values. The settings on record: 30 µM. In kind it is functional.

The target of experiment [10] is T4, Tyrosyl-tRNA synthetase, putative (Trypanosoma cruzi (strain CL Brener)). Kind of experiment: Trypanosoma cruzi tyrosyl tRNA synthetase (TcYRS) SOP. In kind it is functional. Particulars: 30 µM.
Experiment [11] has as its target Chromo domain-containing protein 1 (Saccharomyces cerevisiae (strain ATCC 204508 / S288c) (Baker's yeast)) (UniProt P32657). Kind of experiment: ScCHD-1 Enzyme Inhibition Assay. Further: in the data most compounds retested in dose-response had high values. In kind it is functional. The settings on record: 30 µM.

Chromo domain-containing protein 1 (Saccharomyces cerevisiae (strain ATCC 204508 / S288c) (Baker's yeast)), sequence (P32657 whole entry, the tested form may be a part): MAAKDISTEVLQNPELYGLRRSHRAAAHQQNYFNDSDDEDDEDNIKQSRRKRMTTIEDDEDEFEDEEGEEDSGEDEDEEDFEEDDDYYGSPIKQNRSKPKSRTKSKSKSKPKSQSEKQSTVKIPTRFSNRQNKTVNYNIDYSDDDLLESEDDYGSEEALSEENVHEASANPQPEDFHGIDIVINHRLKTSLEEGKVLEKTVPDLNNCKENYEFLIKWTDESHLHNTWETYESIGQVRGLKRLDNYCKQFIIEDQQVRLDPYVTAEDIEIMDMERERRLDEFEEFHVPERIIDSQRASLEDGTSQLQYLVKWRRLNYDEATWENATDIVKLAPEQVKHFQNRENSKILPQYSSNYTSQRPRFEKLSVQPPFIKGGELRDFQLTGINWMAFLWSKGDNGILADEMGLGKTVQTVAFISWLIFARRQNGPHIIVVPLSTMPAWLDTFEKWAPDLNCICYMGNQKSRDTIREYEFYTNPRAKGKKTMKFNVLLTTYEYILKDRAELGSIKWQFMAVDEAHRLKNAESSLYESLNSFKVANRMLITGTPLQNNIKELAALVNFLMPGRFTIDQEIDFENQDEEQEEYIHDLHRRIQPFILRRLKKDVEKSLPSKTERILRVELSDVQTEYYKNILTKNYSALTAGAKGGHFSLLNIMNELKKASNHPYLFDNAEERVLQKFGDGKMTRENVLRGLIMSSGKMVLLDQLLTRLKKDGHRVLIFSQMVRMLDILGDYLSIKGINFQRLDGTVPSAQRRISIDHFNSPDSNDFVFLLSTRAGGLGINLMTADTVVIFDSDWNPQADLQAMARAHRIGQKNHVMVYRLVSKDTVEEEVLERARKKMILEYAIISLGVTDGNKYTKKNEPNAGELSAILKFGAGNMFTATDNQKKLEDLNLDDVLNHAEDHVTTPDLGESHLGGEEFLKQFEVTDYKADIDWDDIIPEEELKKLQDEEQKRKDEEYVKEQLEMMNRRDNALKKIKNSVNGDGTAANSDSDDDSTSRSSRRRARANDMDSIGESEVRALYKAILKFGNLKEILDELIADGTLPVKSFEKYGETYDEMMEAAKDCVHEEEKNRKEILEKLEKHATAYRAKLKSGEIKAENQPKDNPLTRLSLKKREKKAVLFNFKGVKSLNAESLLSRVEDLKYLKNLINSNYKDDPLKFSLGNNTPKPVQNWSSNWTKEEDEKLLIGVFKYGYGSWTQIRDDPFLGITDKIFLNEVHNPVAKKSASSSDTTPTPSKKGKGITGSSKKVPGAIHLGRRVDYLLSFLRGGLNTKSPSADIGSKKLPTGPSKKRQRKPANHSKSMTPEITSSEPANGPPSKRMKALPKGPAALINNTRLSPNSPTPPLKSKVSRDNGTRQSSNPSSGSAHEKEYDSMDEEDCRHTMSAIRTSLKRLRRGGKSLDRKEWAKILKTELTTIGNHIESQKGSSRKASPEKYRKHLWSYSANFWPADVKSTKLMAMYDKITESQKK
Sialic acid-binding Ig-like lectin 9 (Homo sapiens), sequence (Q9Y336 whole entry): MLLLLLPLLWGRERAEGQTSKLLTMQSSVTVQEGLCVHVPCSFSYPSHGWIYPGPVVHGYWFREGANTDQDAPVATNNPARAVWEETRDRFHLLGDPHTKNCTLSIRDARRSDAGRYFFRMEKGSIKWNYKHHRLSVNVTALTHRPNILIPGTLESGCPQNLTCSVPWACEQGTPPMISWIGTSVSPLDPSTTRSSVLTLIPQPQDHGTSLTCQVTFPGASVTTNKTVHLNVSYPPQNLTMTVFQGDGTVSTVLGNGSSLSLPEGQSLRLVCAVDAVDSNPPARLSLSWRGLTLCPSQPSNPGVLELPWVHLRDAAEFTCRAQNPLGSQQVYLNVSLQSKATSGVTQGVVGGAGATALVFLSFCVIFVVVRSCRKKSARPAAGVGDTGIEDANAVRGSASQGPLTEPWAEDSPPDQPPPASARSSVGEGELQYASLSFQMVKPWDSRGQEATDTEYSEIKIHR
Protein translocase subunit SecA (Escherichia coli (strain K12)), sequence (P10408 whole entry): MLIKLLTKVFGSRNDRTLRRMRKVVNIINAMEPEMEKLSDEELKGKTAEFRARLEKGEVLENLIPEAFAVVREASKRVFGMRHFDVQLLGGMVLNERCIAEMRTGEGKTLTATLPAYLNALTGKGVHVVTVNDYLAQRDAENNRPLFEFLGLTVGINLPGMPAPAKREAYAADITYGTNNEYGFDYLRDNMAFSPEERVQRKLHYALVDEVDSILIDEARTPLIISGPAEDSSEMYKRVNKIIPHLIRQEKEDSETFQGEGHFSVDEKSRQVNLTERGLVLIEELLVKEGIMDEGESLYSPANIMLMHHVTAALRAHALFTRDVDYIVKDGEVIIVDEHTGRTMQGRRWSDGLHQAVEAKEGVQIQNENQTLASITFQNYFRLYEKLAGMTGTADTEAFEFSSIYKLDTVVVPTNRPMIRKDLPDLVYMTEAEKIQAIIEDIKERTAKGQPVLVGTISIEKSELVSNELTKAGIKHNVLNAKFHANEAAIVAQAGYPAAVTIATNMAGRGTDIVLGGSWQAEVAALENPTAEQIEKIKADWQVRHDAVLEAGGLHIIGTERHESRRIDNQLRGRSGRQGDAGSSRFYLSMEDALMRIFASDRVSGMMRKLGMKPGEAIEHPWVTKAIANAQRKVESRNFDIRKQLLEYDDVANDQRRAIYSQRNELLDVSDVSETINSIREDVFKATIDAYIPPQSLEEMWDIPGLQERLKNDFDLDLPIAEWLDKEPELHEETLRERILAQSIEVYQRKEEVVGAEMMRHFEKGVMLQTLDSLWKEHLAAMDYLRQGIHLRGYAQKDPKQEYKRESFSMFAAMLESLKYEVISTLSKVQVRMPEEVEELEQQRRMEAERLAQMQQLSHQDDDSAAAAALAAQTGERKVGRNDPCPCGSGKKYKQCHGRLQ

Take `COCC1COCCC12CCN(C(=O)CCOc1ccccc1)CC2` (stereo not drawn): the Percent Effect was -3.35% in [1]; 2.7% in [2]; 0.684% in experiment [3]; -3.94% in experiment [4]; 8.2% in experiment [5]; -2.5% in [6]. For the same compound, the Percent Effect in experiment [7] is 6%; in experiment [8], -0.428%; in [9], 8.91%; in experiment [10], 6.1%; in [11], 1.14%.
In the case of `CC(=O)N1CC(=O)N(c2ccccc2)CC12CCN(Cc1nccs1)C2` (stereo not drawn), the Percent Effect in experiment [1] is 3.29%; in experiment [2] it was 10.7%; in experiment [3], 3.41%; in experiment [4] it was -1.44%; in experiment [5] it was -5.02%; in [6], -54.3%. For the same compound, the Percent Effect in experiment [7] is 7.69%; in [8] it was -3.63%; in experiment [9], 7.29%; in [10], 30%; in experiment [11] it was -7.28%.
`Cc1noc2ncc(C(=O)N3CCCC3c3ccncc3)cc12` (stereo not drawn): the Percent Effect is -7.65% in experiment [1]; 20.2% in experiment [2]; -6.44% in experiment [3]; 0.762% in experiment [4]; 10.1% in experiment [5]; -3.42% in [6]. Moreover, the Percent Effect in [7] is 17.4%; in experiment [8] it was 21.9%; in experiment [9], 5.42%; in [10], 24.1%; in experiment [11], -9.53%.
On to `O=C(c1cscn1)N1C[C@@H]2[C@@H](C1)OCC(=O)N2CC1CCCC1`, for which the Percent Effect in experiment [1] was -1.51%; in experiment [2], -54.5%; in experiment [3], 1.15%; in experiment [4], 6.36%; in [5] it was -5.01%; in experiment [6] it was -8.28%. Also, the Percent Effect in experiment [7] was 16.5%; in experiment [8] it was 0.71%; in experiment [9] it was -87.1%; in [10], -147%; in experiment [11], -3.29%.
Regarding `COc1cc(NC(=O)Cn2ccc3sc(C)cc3c2=O)cc(OC)c1`, the Percent Effect was 0.749% in [1]; 0% in experiment [2]; 8.38% in experiment [3]; 5.78% in experiment [4]; -5.42% in experiment [5]; 17.4% in [6]. Besides, the Percent Effect in experiment [7] is 7.49%; in [8], 2.45%; in experiment [9], 1.06%; in experiment [10], 11.5%; in [11] it was -0.379%.
In the case of `c1cnc(-c2nc(CN3CCC(c4ccn[nH]4)CC3)cs2)nc1`, the Percent Effect was -1.4% in [1]; 13.5% in [2]; -30.2% in [3]; 15% in [4]; 2.32% in experiment [5]; 1.66% in [6]. Moreover, the Percent Effect in [7] is 2.15%; in experiment [8] it was -0.446%; in experiment [9] it was 7.92%; in experiment [10], 23.2%; in experiment [11], -3.65%.
On to `Cc1nn(C)c(C)c1CNCc1ccnc(N2CCOCC2)c1`, for which the Percent Effect in experiment [1] was -6.06%; in experiment [2] it was 1.27%; in [3], 2.39%; in experiment [4] it was -0.497%; in [5], 2.56%; in experiment [6], -0.645%. Moreover, the Percent Effect in experiment [7] is -1.03%; in experiment [8], 24%; in experiment [9] it was -1.04%; in experiment [10] it was -2.53%; in [11], -31.5%.
`COCCN(C)C[C@@H]1CN(C(=O)c2ccoc2)C[C@@H]1CO`: the Percent Effect was -3.19% in experiment [1]; 2.7% in experiment [2]; -0.15% in [3]; 1.89% in experiment [4]; 6.56% in experiment [5]; -1.43% in [6]. Also, the Percent Effect in experiment [7] is 5.34%; in experiment [8] it was 4.14%; in experiment [9] it was 6.88%; in experiment [10], 9.76%; in [11] it was -2.44%.
